Assay outcomes from PubChem.
Rows were chosen to be rich in hits. Some 2.9% of all compounds tested hit in one or more screens of this group.
KDM5B inh = KDM5B demethylase inhibition | Q9UGL1 | Potency, µM (top dose mostly 57.7 µM), usual class: inhibitors | hit rate 2.6% among 220,000 | KDM5B demethylase, FDH-coupled NADH fluorescence (FDH is formaldehyde dehydrogenase); note: nearly all actives have a fitted effect of over 70% in size
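qHTS format, multiple compound concentrations. Buffer 50 mM HEPES pH 7.5/0.01% Tween-20; 200 nM KDM5BΔAP final; 10 min compound preincubation; substrate-mix levels 12.5 µM peptide, 25 µM α-KG, 0.25 mM NAD⁺; 30 min RT; ΔRFU.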
SNCA expr inhib = SNCA gene expression inhibition; HEK-293 SNCA-luciferase knock-in, luminescence, 24 h; Potency, µM (titrated, usually from 57.2 µM), usual class: inhibitors; hit rate 0.17% among 140,000; note: nearly all actives have a fitted effect of over 45% in size
IP6K1 inhibitor = IP6K1 kinase inhibition; AID 1645851; activity change, % (series mostly up to about 58 µM); hit rate 0.81% among 140,000; IP6K1 kinase, ADP-Glo luminescence, 2 h; hits give low values; in the data active = activity change below about -25%
Target sequence (Q92551 whole entry, looked up): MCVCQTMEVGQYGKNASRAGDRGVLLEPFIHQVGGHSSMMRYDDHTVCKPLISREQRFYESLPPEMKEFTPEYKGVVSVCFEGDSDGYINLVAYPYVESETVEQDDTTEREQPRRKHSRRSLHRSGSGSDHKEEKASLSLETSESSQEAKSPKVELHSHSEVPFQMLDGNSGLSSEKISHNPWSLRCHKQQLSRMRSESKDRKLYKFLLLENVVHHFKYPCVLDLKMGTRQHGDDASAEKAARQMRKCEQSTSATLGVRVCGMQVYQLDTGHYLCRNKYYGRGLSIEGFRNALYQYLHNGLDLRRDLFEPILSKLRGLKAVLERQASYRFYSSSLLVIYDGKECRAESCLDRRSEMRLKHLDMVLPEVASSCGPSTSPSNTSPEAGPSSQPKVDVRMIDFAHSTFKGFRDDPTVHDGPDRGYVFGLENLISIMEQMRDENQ
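ADP-Glo luminescence measures ADP made by human IP6K1 during a 2 h RT reaction with ATP/IP6 (mix at 1.3 mM/130 uM); top library doses 57.5 and 19.1 uM final.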
HEK293 viab = reduces viability of HEK-293 SNCA reporter cells; HEK-293-SNCA-luc viability, GF-AFC fluorescence, 24 h; hit rate 0.12% among 150,000; Potency, µM (titrated, usually from 57.1 µM), hits mostly cytotoxic; note: nearly all actives have a fitted effect of over 30% in size
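HEK-293-SNCA-luc cells (1500/well) plated 24 h, then exposed 24 h to a dilution series; GF-AFC added 30 min at 37C, fluorescence 405/540 nm; normalised to medium-only and DMSO wells, Hill fit.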
Hits are given with their value; n = inactive; u = inconclusive; x = not tested or not shown; [ ] = another dose, or the depositor's remark. Unless noted, calls come from the whole dose curve; as a rule, active = well fitted curve in the direction sought with a large enough effect; inconclusive = small, poorly fitted or top-dose-only effect, or another doubt; inactive = no such curve, though single readings can be large; an effect the other way counts as inactive or inconclusive.

SMILES	KDM5B inh	SNCA expr inhib	IP6K1 inhibitor	HEK293 viab
Cc1cccc(N2CCN(C(=O)c3noc(-c4ccc[nH]c4=O)n3)CC2)c1C	28.2µM	n	n	n
CC(=O)N1CCC(C(=O)NCc2nnc3ccc(-c4ccc(C)cc4)nn23)CC1	32µM	n	n	n
O=C(NCCc1nc(-c2cccnc2)n[nH]1)C1NCCc2[nH]cnc21 (centres undefined)	7.9µM	n	n	n
Cc1c(-c2ccccc2)oc2c(C(=O)NCCCN3CCCCC3)cccc2c1=O	n	x	x	x
Cc1cc(C(=O)N[C@@H]2CCOC[C@H]2OCC(=O)O)sc1-c1ccccc1	25µM	n	n	n
COc1ncccc1-c1cnc2[nH]cc(CC(=O)Nc3ccccc3C)c2c1	u	n	n	n
CN(c1ccccc1)c1ccc2c(n1)CN(Cc1ccc(F)cc1)C(=O)CO2	32µM	n	n	n
CC(Oc1cccc(Br)c1)c1nc(-c2ccncc2)no1 (centres undefined)	n	x	x	x
O=C(CCc1ncc(-c2ccccc2)o1)Nc1ccccn1	n	x	x	x
Cc1nn(-c2ccc(C(C)C)cc2)c(C)c1[C@@H]1C=C[C@@H](NCc2ccccc2)C1	u	n	n	u
CCCCC(NS(=O)(=O)Cc1ccccc1)C(=O)O (centres undefined)	n	x	x	x
COC(=O)COc1ccc(-c2nnc(Nc3ccc(O)cc3)c3ccccc23)cc1	u	28µM	n	u
Cc1cccc(NC(=O)N2CCCC2c2noc(COc3ccc(F)cc3)n2)c1 (centres undefined)	x	n	n	n
O=C(NC1CCN(c2cc(-c3cccs3)[nH]n2)C1)c1ccccc1Br (centres undefined)	25µM	n	n	n
CC(C)OC(=O)N(C)Cc1cccc(N2CCN(S(=O)(=O)c3c(Cl)cccc3Cl)CC2)c1F	x	x	n	x
CC(NC(=O)CC1C=CCC1)C1CCCO1 (centres undefined)	n	x	x	x
Cc1cc(C)n(Cc2ccc(C(=O)NCC3Cn4cccc4CN3Cc3ccccc3)o2)n1 (centres undefined)	32µM	n	n	n
O=C(CCc1ccccc1)N1CC(Oc2cccc(-c3nc(-c4ccccc4)no3)c2)C1	x	n	n	n
CCN1CCN(C(=O)c2ccc3c(c2)n(Cc2cccc(F)c2)c(=O)c2ccnn23)CC1	25.1µM	n	n	n
c1ccc(-c2cc3c(cn2)NCCN(Cc2ccccn2)C3)cc1	35µM	n	n	n
CCc1ccc(NC(=O)C(=O)c2c(C)[nH]c3ccccc23)cc1	n	x	x	x
CCn1cc(C(=O)N2CCCC(C(=O)Nc3cccc(-c4cc5ccccc5[nH]4)c3)C2)cn1 (centres undefined)	28µM	n	n	n
COc1cccc(C(=O)NC2CCN(c3nnc4ccccn34)CC2)c1	28µM	n	n	n
O=C(Cc1cccs1)N1CCC2(CC1)N=C(c1ccc(Cl)cc1)NO2	25.1µM	u	n	n
O=C(NCCc1ccccc1)C1CCN(c2nc3ccccc3nc2C(F)(F)F)CC1	n	n	n	n
SMILES	KDM5B inh	SNCA expr inhib	IP6K1 inhibitor	HEK293 viab
CN(C)C[C@@H]1CN(c2ncccn2)C[C@H]1NC(=O)CCCc1ccccc1	32µM	n	n	n
CN(C)C(=O)c1ccc2cncn2c1	32µM	n	n	n
c1ccc(-c2ccc(CNCc3cccnc3)o2)cc1	n	x	x	x
CC1(CCCCc2ccccc2)COc2ccc(C(=O)NC3CCOCC3)cc2N1 (centres undefined)	35.5µM	u	n	n
COc1ccccc1C(=O)N1CCCN(c2nnc3cccc(C)n23)CC1	25µM	n	n	n
COc1cccc(-c2cccc(C(=O)N3CCCC3C(=O)NCc3ccccc3)c2)c1 (centres undefined)	x	n	n	n[12.5 µM]
O=C(Nc1ccc2c(c1)OCO2)C1CCCN(c2cnn(Cc3ccccc3)c(=O)c2)C1 (centres undefined)	u	n	n	u
CN1C(=O)C(c2ccccc2)CC12CCN(C(=O)CN1CCCC1)CC2 (centres undefined)	25µM	n	n	n
Cn1ncc2c(C(=O)N3CCOCC3)cc(-c3ccc([S+](C)(=O)[O-])cc3)nc21	u	n	n	n
COc1ncccc1-c1cnc2[nH]cc(CC(=O)Nc3ccccc3)c2c1	35µM	n	n	u
